Shown are actives, neighbours in structure and some others; about 3.8% of the full set was active somewhere.
ATXN2 expr inh: inhibitors of ATXN2 expression; HEK-293 ATXN2-luciferase reporter, luminescence, 24 h; Potency, µM (titrated, usually from 57 µM), inactives show at the highest dose activity change, negative = inhibition, actives largely listed as inhibitors; 360,000 tested, 0.72% active; AID 1745845; also: % is scaled to controls: 0 for no effect and ±100 for the full control effect; nearly all actives have a fitted effect of over 55% in size
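ATXN2-luciferase reporter cells (luciferase flanked by upstream and downstream ATXN2 gene portions) were treated 24 h at 37 °C with compounds at up to 57 uM. SteadyGlo luminescence gave expression; GF-AFC fluorescence gave viability.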
ATXN viability: cell viability loss in ATXN counter-screen | AID 651635 | Potency, µM (titrated, usually from 56.7 µM), actives largely listed as cytotoxic | S2 cells (HEK-293 line with an ATXN2-luciferase reporter) viability, CellTiter-Fluor protease fluorescence, 24 h | 400,000 tested, 0.49% active; also: nearly all actives have a fitted effect of over 40% in size
A549 viability: counter-screen for Nrf2 inhibitors: cytotoxicity in A549 cells | Potency, µM (doses to about 46 µM), for inactives: top-dose activity change, negative = cytotoxicity, hits mostly inhibitors | A549 ARE-Fluc cells, CellTiter-Fluor viability, 18-24 h | 390,000 tested, 0.16% active; also: % is scaled to controls: 0 for no effect and ±100 for the full control effect
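A549 ARE-Fluc cells in 5% FBS OPTI-MEM, 5000 cells/well, rested 2 h then exposed to compounds in concentration-response for 18-24 h at 37 °C. Viability by CellTiter-Fluor fluorescence (Ex 405/Em 525) after 30 min; luciferase luminescence (BugLite, 15 min, RT) read afterwards.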
TGFb SMAD3 inh: inhibitors of TGF-b signaling | 410,000 tested, 1.2% active | Potency, µM (doses to about 46.1 µM), without a hit: top-dose activity, negative = inhibition, actives largely listed as inhibitors | HepG2 CAGA-GFP TGF-b/SMAD3 reporter, GFP fluorescence, 18 h; TGF-beta stimulated, 500 pg/mL final | AID 588855; also: % is scaled to controls: 0 for no effect and ±100 for the full control effect; nearly all actives have a fitted effect of over 65% in size
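Inhibition of TGF-beta-driven CAGA-GFP reporter expression in HEPG2 cells is measured by cellular GFP fluorescence after 18 h stimulation with 500 pg/mL recombinant TGF-beta in 1% FBS medium at 37 degrees C.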
Nrf2 block: blocks Nrf2 signaling; A549 ARE-Fluc reporter, luciferase luminescence, 18-24 h; Potency, µM (top dose mostly 46 µM), without a hit: at the top dose activity change, negative = inhibition, most hits filed as inhibitors; 360,000 tested, 2.1% active; AID 504444; also: % is scaled to controls: 0 for no effect and ±100 for the full control effect; nearly all actives have a fitted effect of over 60% in size
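A549 ARE_Fluc cells (5000/well, 5% FBS OPTI-MEM) pre-incubated 2 h, then treated with compounds 18-24 h at 37C/5% CO2 in concentration-response. CellTiter-Fluor viability read first; BugLite luciferase luminescence after 15 min at room temperature gives Nrf2 activity.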
HepG2 tox: kills HepG2 cells in TGF-b inhibitor counter-screen. HepG2 CAGA-GFP viability, ATP luminescence, 18 h. Potency, µM (highest dose often 46.1 µM), without a hit: top-dose activity change, negative = cytotoxicity, actives largely listed as cytotoxic. 410,000 tested, 0.76% active. AID 588856
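CellTiter-Glo luminescence gave cytotoxicity after 18 hours at 37 degrees C. The cells were HepG2 CAGA-GFP in 1% FBS DMEM, stimulated with 500 pg/mL TGF-beta after compound addition. %Activity was normalised to no-cell wells (complete cell-killing) and DMSO (no toxicity), and curves were fitted and classified.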
An asterisk follows results filed as active; i = inactive; ? = inconclusive; . = no result given. Calls follow the shape of the dose curve; as a rule, active = well fitted curve in the direction sought with a large enough effect; inconclusive = small, poorly fitted or top-dose-only effect, or another doubt; inactive = no such curve, though single readings can be large; an effect the other way counts as inactive or inconclusive. Potency is read from the fitted curve at half-maximal effect.

SMILES	ATXN2 expr inh	ATXN viability	A549 viability	TGFb SMAD3 inh	Nrf2 block	HepG2 tox
Cc1oc2ccc(O)c(CN3CCCC3)c2c1C(=O)Nc1ccccc1	-12.0%	i	14.0%	0.9%	15.4%	-19.9%
Cc1c(C(=O)NCC2COc3ccccc3O2)oc2ccc(S(=O)(=O)N3CCOCC3)cc12 (stereo not drawn)	-16.1%	?	-16.1%	-6.0%	18.4µM*	-24.6%
Cc1coc2cc3oc(=O)c(CC(=O)NCc4cccc(Cl)c4)c(C)c3cc12	.	.	1.6%	?	-19.5%	-39.6%
COc1ccc(S(=O)(=O)N(C)C[C@H]2Oc3c(NC(=O)C4CCCCC4)cccc3C(=O)N([C@H](C)CO)C[C@@H]2C)cc1	-14.2%	?	-12.2%	-8.9%	1.0%	-2.4%
COCCn1c(N)c(S(=O)(=O)c2cccs2)c2nc3ccccc3nc21	-10.2%	i	1.0%	18.0%	-5.4%	-2.1%
CCOC(=O)c1ccc(N2C(=O)c3n[nH]c(-c4ccco4)c3C2c2ccc(OCC)cc2)cc1 (stereo not drawn)	.	.	?	7.08µM*	18.4µM*	-76.2%
CC(=O)c1ccccc1NC(=O)c1ccc(OCc2c(C)noc2C)cc1	0.0%	i	0.2%	-11.4%	13µM*	-114.7%
COc1ccccc1CNC(=O)CSc1ccc(-c2sc(-c3ccccc3)nc2C)nn1	.	.	-1.1%	?	?	-1.0%
O=C(c1cc([N+](=O)[O-])ccc1Cl)N1CCN(c2ccc(F)cc2)CC1	.	i	9.5%	-24.7%	-10.0%	-30.2%
CCc1nc2ccc(C(=O)Nc3cc(-c4ccccc4)ccc3OC)cn2c1N(CC)CCN(C)C	?	.	.	?	.	14.1µM*
COCCCOc1cc(C[C@@H](C[C@H](N)[C@@H](O)C[C@H](C(=O)NCC(C)(C)C(N)=O)C(C)C)C(C)C)ccc1OC	6.3%	i	.	.	.	.
CCCc1cc(=O)n2c([nH]c3ccccc32)c1C#N	-15.7%	i	-24.0%	-13.0%	14.6µM*	-56.8%
Cc1ccc2oc3c(c(=O)c2c1)C(c1ccc(F)cc1)N(Cc1ccc2c(c1)OCO2)C3=O (stereo not drawn)	6.2%	i	1.9%	-10.2%	11.3%	-0.4%
COc1ccc(Cl)cc1NC(=S)NNC(=O)C1(C)CC1(Cl)Cl (stereo not drawn)	-11.2%	i	-0.3%	20µM*	4.9%	-42.3%
CCOC(=O)c1ccc(N2C(=O)c3n[nH]c(-c4ccco4)c3C2c2ccc(F)cc2)cc1 (stereo not drawn)	?	?	-17.4%	?	?	22.4µM*
Oc1ccc(N=Nc2ccc3c(c2)OCCO3)c(O)c1	?	?	-15.9%	-17.0%	?	-42.7%
COc1cc(S(=O)(=O)NCCOC23CC4CC(CC(C4)C2)C3)c(OC)cc1Cl	-18.6%	i	-0.8%	?	20.6µM*	1.2%
O=c1c2sc3nc(N4CCOCC4)c4c(c3c2ncn1-c1ccccc1)CCCC4	-8.4%	i	10.8%	-5.5%	13µM*	-23.2%
COc1ccc(C2c3[nH]c4ccccc4c3C[C@H]3C(=O)N(C4CCN(Cc5ccccc5)CC4)CC(=O)N23)cc1OC (stereo partly drawn)	-27.3%	i	-17.6%	?	-22.7%	-18.2%
Cc1cc2c(s1)c1cnn(Cc3cc(C(F)(F)F)ccc3F)c(=O)c1n2C	.	.	-0.4%	.	3.6%	.
C[C@H](c1ccccc1)N1C[C@H](COCc2ccccc2)Oc2cc(N3CC[C@@H](N(C)C)C3)ccc2S1(=O)=O	3.5%	i	.	.	.	.
C#CCOc1c(Cl)cc(/C=N/NC(N)=S)cc1OCC	-18.7%	i	-0.6%	0.0%	?	15.8%
O=C(Nc1ccc(N2CCN(C(=O)c3ccco3)CC2)c(Cl)c1)c1c(F)c(F)c(F)c(F)c1F	28.2µM*	?	-4.6%	?	5.7%	-20.0%
COc1ccc(OC)c(NC(=O)Cc2c(C)n(C(=O)c3ccc(Cl)cc3)c3ccc(OC)cc23)c1	-2.7%	i	-12.3%	17.6%	23.1µM*	3.0%
COc1ccc(OCCN2CCC(C(=O)NC(c3ccc(OC)cc3)c3ccccn3)CC2)cc1 (stereo not drawn)	2.3%	i	.	0.0%	.	-24.1%
SMILES	ATXN2 expr inh	ATXN viability	A549 viability	TGFb SMAD3 inh	Nrf2 block	HepG2 tox
O=C(N/N=C/c1ccccn1)c1cccc([N+](=O)[O-])c1	?	i	-12.7%	-29.8%	?	-26.2%
O=C(O)c1ccc(/C=N\Nc2ccc(S(=O)(=O)N3CCOCC3)cc2[N+](=O)[O-])cc1	13.2%	i	-11.7%	-0.1%	2.8%	13.5%
Cc1ccccc1OCc1occc1C(=O)Nc1cccc(-n2cnnn2)c1	.	i	5.1%	14.1µM*	?	-31.5%
CCCOc1ccc(C(=O)Nc2cccnc2)cc1	.	i	-4.9%	3.7%	26.4%	-1.5%
CC1(C(=O)NS(=O)(=O)Cc2ccccc2)CCN1C(=O)CCc1ccccc1 (stereo not drawn)	12.0%	i	.	1.8%	.	6.8%
CCOC(=O)N1CCC(c2cc(=O)n3[nH]c(-c4ccccc4)cc3n2)CC1	4.2%	i	-2.7%	?	0.8%	-9.7%
CC(=O)c1ccc(OCC(=O)N2CCCCC2)cc1	46.5%	i	.	.	.	.
COc1ccc(CNC(=O)CCc2ccc(S(=O)(=O)N3CCCCCC3)cc2)cc1OC	5.9%	i	3.6%	6.5%	-5.8%	1.3%
Cc1cc(C)n(CC(=O)O)c(=O)c1[N+](=O)[O-]	5.3%	i	4.4%	-13.0%	5.9%	-2.0%
Cc1ccc(NC(=O)c2cnc(N3CCN(c4ccccn4)CC3)c3ccccc23)c(Br)c1	?	i	-12.5%	-15.5%	14.6µM*	-5.7%
Cn1c(=O)c([N+](=O)[O-])c(Cl)c2ccccc21	?	.	20.6µM*	?	?	-64.4%
COc1cc(/C=C/C(=O)c2ccc(NS(=O)(=O)c3ccc(C)cc3)cc2)cc(OC)c1O	?	?	?	?	23.1µM*	4.7%
O=S(=O)(Nc1cccc(Cl)c1)c1ccc2[nH]c3c(c2c1)CCCCCC3	?	.	?	11.2µM*	.	20µM*
O=C(CSCc1ccc(Cl)cc1)NCc1ccccn1	.	i	15.7%	-2.8%	-14.5%	-30.9%
COc1cccc(-c2sc3ccc(OC)cc3c2-c2ccc(OCCN(C)C)cc2)c1	?	?	?	?	?	14.1µM*
COc1ccc(-c2nnc(Sc3nc4ccccc4o3)c3ccccc23)cc1	-2.8%	i	8.7%	12.6µM*	?	12.6µM*
Cc1cc(-c2ccc(S(=O)(=O)Nc3ccc(Cl)cc3)cc2)on1	.	.	-1.8%	-9.1%	.	-41.0%
O=C(CNc1cccc([N+](=O)[O-])c1)N/N=C/c1ccc([N+](=O)[O-])o1	?	i	-9.6%	7.08µM*	-9.2%	-57.3%

High-throughput results as filed in PubChem.
